# From PubChem BioAssay (Tox21)
# “And” between values parts separate entries of the source, which are not always exact repeats. Identical values can stand only once. Results filed as inconclusive are left out. A call without a number means that no potency is given here. Where a structure was tested more than once in an assay, its records may differ in their call. The source made the active and inactive calls. Unless noted, the call rests on the fitted dose curve; in most records, active means well fitted curve in the direction sought with a large enough effect in the repeat runs; inconclusive means weak or mixed curves; inactive means no such curve, though single readings can be large; an effect the other way counts as inactive or inconclusive.
# Experiments:
# [1] = qHTS assay for small molecule agonists of the p53 signaling pathway (AID 651631; calls by dose curve; further: nearly all actives have a fitted effect of over 15% in size; further: potency means the concentration at half of the fitted maximal effect)
# Method in brief: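 We treat p53RE-bla HCT-116 cells with compounds for 16 h at 37 °C, add LiveBLAzer B/G FRET substrate for 2 h at room temperature, and measure fluorescence intensity.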
# [2] = qHTS assay for small molecule agonists of the p53 signaling pathway - cell viability (AID 651633; calls by dose curve;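 further: p53RE-bla HCT reporter cells with a stable beta-lactamase p53 reporter; series mostly up to about 83 µM; nearly all actives have a fitted effect of over 30% in size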)
# Method in brief: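 p53RE-bla cells were treated with compound for 16 hours at 37 C. Cytotoxicity was then measured as CellTiter-Glo luminescence after 30 min at room temperature.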
# [3] = qHTS assay for small molecules that induce genotoxicity in human embryonic kidney cells expressing luciferase-tagged ATAD5 - cell viability (AID 651634; calls by dose curve; further: nearly all actives have a fitted effect of over 25% in size; further: potency means the concentration at half of the fitted maximal effect)
# Method in brief: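 15.5 hr compound or vehicle exposure of HEK293T cells expressing luciferase-tagged ATAD5 at 37C; live-cell protease activity is read by fluorescence after 30 min of CellTiter-Fluor.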
# [4] = qHTS assay for small molecule disruptors of the mitochondrial membrane potential - cell viability (AID 720634; calls by dose curve;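 further: human HepG2 liver cancer cells; series mostly up to about 83 µM; nearly all actives have a fitted effect of over 20% in size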)
# Method in brief: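 In this qHTS format, HepG2 cells plated overnight were pinned with compound, incubated 1 hr, and assayed for ATP luminescence with CellTiter-Glo after m-MPI dye addition.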
# [5] = qHTS assay for small molecule disruptors of the mitochondrial membrane potential (AID 720635); further: potency means the concentration at half of the fitted maximal effect
# Method in brief: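 HepG2 cells exposed to compound 1 hr at 37C, then Mito-MPS dye 30 min. Ratio read of aggregate (540/590 nm) versus monomer (490/535 nm) fluorescence.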
# [6] = qHTS assay to test for compound auto fluorescence at 590 nm (red) in HepG2 cells (AID 720674)
# Method in brief: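 HepG2 cells, 2,000 per well in MEM with 10% FBS, attached overnight at 37 C, then got 23 nL compound or DMSO. After 1 hr at 37 C, 5% CO2, red fluorescence was read at 540/590 nm against Rose Bengal sodium as reference.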
# [7] = qHTS assay to test for compound auto fluorescence at 535 nm (green) in HepG2 cells (AID 720675)
# [8] = qHTS assay to test for compound auto fluorescence at 460 nm (blue) in HEK293 cells (AID 720678)
# Method in brief: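 HEK293, 2,000 cells/well, 10% dialyzed FBS; attach 4-5 hr 37C; pin compound or DMSO; o/n 37C/5% CO2; fluorescence 405/460 nm; triamterene-equivalent units.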
# [9] = qHTS assay to test for compound auto fluorescence at 590 nm (red) in HEK293 cells (AID 720679)
# Method in brief: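 Intensity at 540nm excitation and 590nm emission is reported as Rose Bengal sodium-equivalent autofluorescence. Measurements followed overnight exposure (37C, 5% CO2) of HEK293 cells, 2,000 per well, to 23 nL compound.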
# [10] = qHTS assay for small molecules that induce genotoxicity in human embryonic kidney cells expressing luciferase-tagged ATAD5 (AID 651632); further: nearly all actives have a fitted effect of over 15% in size; further: potency means the concentration at half of the fitted maximal effect
# Method in brief: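 Concentration-response screen for ATAD5 upregulation in HEK293T luciferase reporter cells; 16 hr treatment at 37C, then luminescence after 30 min with Amplite at room temperature.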
Structure (SMILES),Potency [1],Potency [2],Potency [3],Potency [4],Potency [5],Potency [6],Potency [7],outcome [8],Potency [9],Potency [10]
CCCCCCCCCCCCCO,inactive,inactive,inactive,inactive,inactive,inactive,inactive,inactive,inactive,
C=C1C[C@H]2[C@@H]3C=C(C)C4=CC(=O)CC[C@]4(C)[C@H]3CC[C@]2(C)[C@@]1(OC(C)=O)C(C)=O,inactive,,inactive,inactive,inactive,inactive,inactive,inactive,inactive,
C[C@]12C=CC(=O)C=C1CC[C@H]1[C@@H]3C[C@@H](O)[C@](O)(C(=O)CO)[C@@]3(C)C[C@H](O)[C@@]12F,inactive,inactive,inactive,inactive,inactive,inactive,inactive,,inactive,inactive
CC1(C)OC(=O)NC1=O,inactive,inactive,inactive,inactive,inactive,inactive,inactive,inactive,inactive,
O=C(O)c1ccc(O)cc1,inactive,inactive,inactive,inactive,inactive,inactive,inactive,inactive,inactive,
CC(C)[N+](C)(CCOC(=O)C1c2ccccc2Oc2ccccc21)C(C)C,inactive,,inactive,inactive,inactive,inactive,inactive,,inactive,inactive
Nc1ccc(O)c(N)c1,inactive,,54.1 µM (active) and 61.1 µM (active),inactive,10.8 µM (active) and 4.86 µM (active),inactive,inactive,,,
Clc1ccc(Sc2cc(Cl)c(Cl)cc2Cl)cc1,inactive,,inactive,inactive,1.68 µM (active) and 864 nM (active),inactive,inactive,inactive,inactive,
C1CN(SSN2CCOCC2)CCO1,inactive,,inactive,inactive,61.1 µM (active),inactive,inactive,inactive,inactive,inactive
NCCOCCO,inactive,inactive,inactive,inactive,inactive,inactive,inactive,inactive,inactive,inactive
Nc1cc([N+](=O)[O-])ccc1C(=O)O,inactive,,inactive,inactive,38.6 µM (active),inactive,inactive,inactive,inactive,inactive
CCc1cccc2c3c([nH]c12)C(CC)(CC(=O)O)OCC3 (centres undefined),inactive,inactive,inactive,inactive,,inactive,inactive,,,
OC[C@@H](O)[C@@H](O[C@@H]1O[C@H](CO)[C@H](O)[C@H](O)[C@H]1O)[C@H](O)[C@@H](O)CO,inactive,inactive,inactive,inactive,inactive,inactive,inactive,inactive,inactive,
CC(C)(C)c1cccc(C(C)(C)C)c1O,inactive,,inactive,inactive,16.8 µM (active) and 15.4 µM (active),inactive,inactive,inactive,inactive,
O=S1(=O)CCCO1,inactive,inactive,inactive,inactive,inactive,inactive,inactive,inactive,,
CCC(Cc1c(I)cc(I)c(N)c1I)C(=O)O (centres undefined),inactive,inactive,inactive,inactive,inactive,inactive,inactive,inactive,inactive,inactive
CC(C)(Oc1ccc(Cl)cc1)C(=O)O,inactive,inactive,inactive,inactive,inactive,inactive,inactive,inactive,,inactive
IC(I)I,inactive,inactive,inactive,,,inactive,inactive,inactive,,inactive
CN(C)C,inactive,inactive,inactive,inactive,inactive,inactive,inactive,,,inactive
NCCS(=O)(=O)O,inactive,inactive,inactive,inactive,inactive and 7.13 µM (active),inactive,inactive,inactive,inactive,inactive
C[C@]12CC[C@@H]3c4ccc(O)cc4CC[C@H]3[C@@H]1CC[C@H]2O,15.6 µM (active) and 27.3 µM (active),,,,27.8 µM (active) and 27.3 µM (active),inactive,inactive,inactive,inactive,inactive
CC(=O)Nc1ccc2c(c1)Cc1cc(NC(C)=O)ccc1-2,inactive,inactive,inactive,inactive,inactive,inactive,inactive,,,inactive
Oc1c(Cl)ccc(Cl)c1Cl,inactive,inactive,inactive,,4.32 µM (active) and 61.1 µM (active),inactive,inactive,inactive,,inactive
CC(=O)Oc1c(C)c(C)c2c(c1C)CC[C@@](C)(CCC[C@H](C)CCC[C@H](C)CCCC(C)C)O2,inactive,inactive,,inactive,inactive,inactive,inactive,,inactive,
Cc1ccc2c(c1)C(=O)OC2=O,inactive,inactive,inactive,inactive,inactive,inactive,inactive,inactive,inactive,inactive

Structure (SMILES),Potency [1],Potency [2],Potency [3],Potency [4],Potency [5],Potency [6],Potency [7],outcome [8],Potency [9],Potency [10]
CCCCCCCCCCC(CO)CCCCCCCC (centres undefined),inactive,,inactive,inactive,inactive,inactive,inactive,inactive,inactive,inactive
Cc1ccc(S(=O)(=O)O)cc1C,inactive,,inactive,inactive,inactive,inactive,inactive,inactive,inactive,inactive
CC(C)[C@@H]1CC[C@@H](C)CC1=O,inactive,inactive,inactive,inactive,,inactive,inactive,inactive,,
C=CCOC(=O)C(=C)C,inactive,inactive,inactive,inactive,inactive,inactive,inactive,,inactive,inactive
Nc1cc(Cl)c(N)c(Cl)c1,inactive,inactive,inactive,inactive,,inactive,inactive,inactive,inactive,inactive
COC(=O)C(C)Oc1ccc(Oc2ncc(C(F)(F)F)cc2Cl)cc1 (centres undefined),inactive,,inactive,inactive,inactive,inactive,inactive,,inactive,
CN(C)CCCN1c2ccccc2Sc2ccc(Cl)cc21,10.9 µM (active),inactive,inactive,inactive,,inactive,inactive,inactive,inactive,inactive
C=CCCCCCCCCCC,inactive,,inactive,inactive,inactive,inactive,inactive,inactive,inactive,
CC(C)=CCO,inactive,inactive,inactive,inactive,inactive,inactive,inactive,inactive,inactive,
c1ccc2c(c1)ccc1cc3c(ccc4ccccc43)cc12,12.1 µM (active),inactive,inactive,inactive,inactive,inactive,inactive,,,853 nM (active) and 959 nM (active)
CCCCCCCC/C=C\CCCCCCCC(=O)O,inactive,inactive,inactive,inactive,inactive,inactive,inactive,inactive,inactive,
CN1CCOCC1,inactive,inactive,inactive,inactive,inactive,inactive,inactive,,inactive,
O=C(O)CCCCCCCCCCCC(=O)O,inactive,inactive,inactive,inactive,inactive,inactive,inactive,inactive,,inactive
c1ccc2cc3ccccc3cc2c1,inactive,inactive,inactive,inactive,5.01 µM (active) and 34.4 µM (active),inactive,inactive,inactive,inactive,inactive
c1ccc2c(c1)ccc1ncccc12,,,inactive,inactive,27.3 µM (active),inactive,inactive,inactive,,inactive
CC1(C)O[C@@H]2C[C@H]3[C@@H]4C[C@H](F)C5=CC(=O)C=C[C@]5(C)[C@@]4(F)[C@@H](O)C[C@]3(C)[C@]2(C(=O)CO)O1,,,inactive,inactive,inactive,inactive,inactive,,inactive,inactive
C=C[C@H]1CN2CC[C@H]1C[C@H]2[C@H](O)c1ccnc2ccc(OC)cc12,,,inactive,inactive,inactive,inactive,inactive,inactive,inactive,inactive
CC1(C)C(C=C(Cl)Cl)C1C(=O)OCc1cccc(Oc2ccccc2)c1 (centres undefined),,inactive,inactive,inactive,30.6 µM (active),inactive,inactive,inactive,,inactive
C=C[C@@]1(C)CC(=O)[C@]2(O)[C@@]3(C)[C@@H](O)CCC(C)(C)[C@@H]3[C@H](O)[C@H](OC(C)=O)[C@@]2(C)O1,,,inactive,inactive,26.6 µM (active),inactive,inactive,inactive,inactive,266 nM (active) and 122 nM (active)
CN(C)/N=N/c1nc[nH]c1C(N)=O,,inactive,inactive,inactive,inactive,inactive,inactive,inactive,,inactive
CC(=O)Oc1ccc(C(c2ccc(OC(C)=O)cc2)c2ccccn2)cc1,944 nM (active) and 271 nM (active),,inactive,inactive,6.68 µM (active) and 21.6 µM (active),inactive,inactive,,inactive,
Cc1ccc(S(=O)(=O)NCl)cc1,,inactive,inactive,inactive,inactive,inactive,inactive,inactive,inactive,inactive
Brc1nc2ccccc2s1,,inactive,inactive,inactive,inactive,inactive,inactive,inactive,inactive,inactive
c1ccc2ncccc2c1,,inactive,inactive,inactive,inactive,inactive,inactive,inactive,inactive,inactive
